Assay outcomes deposited in PubChem BioAssay by several laboratories.
E coli Lon inh: E. coli protease La inhibition | inhibition, % at 7.94 µM | P0A9M0 | hit rate 0.42% among 360,000 | purified E. coli Lon protease, fluorescence polarization | AID 602123; in the data active = inhibition above about 13%, passing the limit was not always enough;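 also: 0% = enzyme with probe and DMSO and 100% = no enzyme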
MEX-5 binding: C. elegans MEX-5 TCR-2 RNA binding activity; Q9XUB2; MEX-5/FITC-TCR2 RNA binding, fluorescence polarization; active compounds read low; activity score (negative = inhibition of binding), % at 10 µM; hit rate 0.38% among 300,000; AID 1832;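 active = inhibition past about -25% in most replicates, and total fluorescence under double the plate's negative control median, limit read from the data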;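 also: 0% = DMSO and -100% = 5 µM competing unlabeled TCR2 RNA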
Target sequence (Q9XUB2 whole entry, looked up): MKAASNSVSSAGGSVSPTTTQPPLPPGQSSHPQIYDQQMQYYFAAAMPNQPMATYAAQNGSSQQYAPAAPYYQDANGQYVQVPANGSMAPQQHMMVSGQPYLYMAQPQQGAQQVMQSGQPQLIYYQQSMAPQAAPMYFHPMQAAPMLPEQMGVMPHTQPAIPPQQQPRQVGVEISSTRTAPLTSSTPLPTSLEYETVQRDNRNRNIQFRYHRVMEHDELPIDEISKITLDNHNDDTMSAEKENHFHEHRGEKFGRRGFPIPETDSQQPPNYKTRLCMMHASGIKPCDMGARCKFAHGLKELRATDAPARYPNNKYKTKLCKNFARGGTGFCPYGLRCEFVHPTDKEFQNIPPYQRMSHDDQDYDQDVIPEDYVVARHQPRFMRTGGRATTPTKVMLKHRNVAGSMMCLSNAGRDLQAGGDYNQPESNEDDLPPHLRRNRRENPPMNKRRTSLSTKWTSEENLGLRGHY
GLD-1 RNA inh: GLD-1-TGE RNA interaction inhibition (C. elegans) | Q17339 | purified GLD-1 + fluorescein TGE RNA, fluorescence polarization | inhibition, % at 5.96 µM | hit rate 0.44% among 320,000;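 active = percent inhibition above a per-plate cutoff, the plate mean of test compounds plus 3 SD, cut at about 30% in these data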;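 also: 0% = DMSO wells with GLD-1 and probe and 100% = wells lacking GLD-1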
EBV gp42 block: EBV gp42 inhibition; Q1HVG2; Fluorescence polarization binding assay, mP read-out; inhibition, % (tested at 21.74 µM); hit rate 0.42% among 220,000; AID 1085; in the data active = inhibition above about 50%
Target sequence (Q1HVG2 whole entry, looked up): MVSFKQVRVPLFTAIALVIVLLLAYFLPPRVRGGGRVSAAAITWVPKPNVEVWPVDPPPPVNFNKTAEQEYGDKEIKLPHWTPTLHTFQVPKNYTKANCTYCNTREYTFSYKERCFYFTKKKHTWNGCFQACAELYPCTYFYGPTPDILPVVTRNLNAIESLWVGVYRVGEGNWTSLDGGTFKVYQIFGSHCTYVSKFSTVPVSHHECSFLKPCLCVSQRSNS
MCL1 BIM primary: inhibitors of human MCL1 binding to BIM-BH3 peptide; AID 2057; inhibition, % at 10.9 µM; hit rate 0.68% among 320,000; Q07820; GST-MCL1 / FITC-Bim-BH3 fluorescence polarization;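 active = inhibition above the mean inhibition of all tested compounds plus 3 SD, set per campaign, cut at about 40% in these data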;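 also: 0% = DMSO wells and 100% = unlabeled Bim-BH3 peptide control; higher means more loss of mP so more displacement of Bim peptide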
Bcl-xL primary: inhibitors of human Bcl-xL | hit rate 0.7% among 320,000 | Q07817 | GST-Bcl-xL / FITC-Bim BH3 peptide fluorescence polarization | inhibition, % at 10.9 µM;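 active = inhibition above the mean of all tested compounds plus 3 SD, cutoff set per campaign, cut at about 30% in these data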;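 also: 0% = DMSO wells and 100% = unlabeled Bim-BH3 peptide competitor; inhibitors lower millipolarization by displacing the labeled peptide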
GLD1 RNA confirm: confirmation of C. elegans GLD-1 TGE RNA binding inhibitors | shares compounds with GLD-1 RNA inh | GLD-1/FL-TGE RNA fluorescence polarization, biochemical | inhibition, % at 5.96 µM | hit rate 10% among 550;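 active = average inhibition across triplicates above the hit cutoff set in the primary screen, cut at about 32% in these data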;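 also: 0% = GLD-1 with RNA probe and DMSO and 100% = wells lacking GLD-1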
Starred values were filed as active, the others as inactive; . = no result shown. A selection: hits, their analogues and other compounds. The true share with any hit is near 1.5%.

SMILES | E coli Lon inh | MEX-5 binding | GLD-1 RNA inh | EBV gp42 block | MCL1 BIM primary | Bcl-xL primary | GLD1 RNA confirm
O=c1c(-c2ccc(Br)cc2)[n+]([O-])c2ccccc2n1OCc1ccccn1 | -7.1 | -1.6 | -4.7 | 8.4 | 2.9 | 8.7 | .
CCOC(=O)CNc1c(-c2ccc(OC)cc2)nc2ccc(Cl)cn12 | 3.4 | -11.2 | 36.6* | 11.6 | 17.6 | 16.0 | 20.1
CCOC(=O)C1=C(C)NC2=C(C(=O)CC(C)(C)C2)C1c1cccc(C)n1 (stereo unspecified) | 1.3 | -1.4 | 5.2 | -0.8 | 1.6 | 3.0 | .
CC(OC(=O)CCN=C1NS(=O)(=O)c2ccccc21)C(=O)Nc1ccc(F)c(F)c1F (stereo unspecified) | -9.0 | -1.9 | 4.3 | . | -16.0 | -18.0 | .
Cc1sc2nc(C(C)(C)C)oc(=O)c2c1C | -9.3 | -3.5 | 116.7* | -10.9 | 2.8 | 4.1 | -2.0
N#CC1=C2N=C(N)c3ccccc3N2C2=C(C(=O)CCC2)C1c1cccc(Cl)c1 (stereo unspecified) | 4.5 | 1.0 | 47.9* | 0.6 | 16.4 | 20.8 | -0.6
COC(=O)c1ccc(CNC(=O)Cn2nnnc2CN(C)C(C)C)cc1 | -4.9 | -2.5 | 138.2* | . | 5.8 | 4.3 | -4.4
CC1CCN(c2oc(-c3ccc(F)cc3)nc2C#N)CC1 | 10.6 | 2.1 | 33.6* | . | 11.1 | 2.0 | -1.0
N#CCn1c(CN2CCCC2)nc2ccccc2c1=O | 9.7 | -0.7 | -2.0 | . | -0.9 | -0.5 | .
CCOC(=O)CC(=O)CSc1nc2ccc(OC)cc2cc1C | -2.0 | 0.4 | 34.4* | 0.3 | 46.6* | 36.3* | -4.8
CCOC(=O)c1ccc2ncc(C(=O)OCC)c(NCc3ccco3)c2c1 | -3.2 | -3.5 | 38.8* | 2.4 | 30.3 | 32.9* | 3.1
O=C(CN(C1CCCCC1)C1CCCCC1)N1CCc2ccccc2C1 | -4.0 | 0.5 | 39.2* | -1.1 | -0.9 | 6.0 | -0.4
Nc1cccc2c1C(=O)N(Cc1cccc(Cl)c1)C2=O | 25.8 | -10.2 | 32.0* | 46.0 | 22.9 | 22.0 | 38.8*
COc1ccccc1S(=O)(=O)N(C)C[C@@H]1OCc2cnnn2CCCC(=O)N([C@@H](C)CO)C[C@H]1C | 1.0 | . | . | . | . | . | .
CC(C)c1ccc(/C=N/n2nnnc2Nc2ccccc2)cc1 | -3.2 | -0.4 | 48.9* | -3.9 | 39.7 | 42.8* | -9.9
Cc1ccc(C2c3sc(=O)[nH]c3SC3C(=O)NC(=O)C32)cc1 (stereo unspecified) | 3.9 | -45.7* | 53.9* | 24.6 | 32.1 | 24.2 | 28.9
COc1cccc(N(CC(=O)NCC2CCCO2)C(=O)CNS(=O)(=O)c2ccccc2)c1 (stereo unspecified) | -5.0 | 1.8 | 37.7* | -6.1 | 35.6 | 41.0* | 0.8
CC(N=Cc1cc([N+](=O)[O-])ccc1O)c1ccccc1 (stereo unspecified) | -0.6 | 0.8 | -1.9 | -16.5 | 17.0 | 6.1 | .
COc1ccc(/C=C(\CC(=O)O)c2nc3ccccc3s2)cc1O | 4.6 | 2.1 | 55.0* | 7.2 | -0.2 | 7.0 | 39.1*
COC(=O)c1ccc(-n2c(C)ccc2-c2ccccc2)cc1 | 0.1 | -0.4 | -3.0 | -24.7 | -11.1 | -3.7 | .
CCC1CCc2sc(C(=O)NCC(c3ccc(OC)cc3)N3CCCC3)cc2C1 (stereo unspecified) | -1.7 | 7.0 | 48.7* | . | 5.7 | 6.1 | -5.4
Cc1ccc2c(CC(=O)NCC3(N4CCOCC4)CCCCC3)coc2c1C | -7.0 | . | -3.6 | . | -1.7 | 3.2 | .
CC(C)=CCc1cc([C@@H]2CC(=O)c3ccc(O)c(CC=C(C)C)c3O2)ccc1O | -3.5 | -2.6 | 43.1* | . | 0.6 | 1.5 | -5.7
O=c1oc(-c2ccco2)nc2ccccc12 | -12.4 | -0.2 | 8.5 | -10.3 | 2.9 | 4.8 | .
COc1cccc(N2C(=NC(=O)CCC3CCCC3)SC3CS(=O)(=O)CC32)c1 (stereo unspecified) | 3.0 | 1.7 | -3.4 | . | 8.5 | 9.5 | .
SMILES | E coli Lon inh | MEX-5 binding | GLD-1 RNA inh | EBV gp42 block | MCL1 BIM primary | Bcl-xL primary | GLD1 RNA confirm
N#Cc1ccccc1S(=O)(=O)N1CCN(C(=O)[C@@H]2CCCN2C(=O)c2cccs2)CC1 | 1.7 | . | 0.6 | . | -7.9 | -2.5 | .
Cn1cc(-c2ccccc2C(N)=O)c(=O)c2cc(Cl)ccc21 | -2.2 | -1.8 | 2.3 | -11.3 | 1.4 | 5.0 | .
O=C1CC(C(=O)Nc2ccc(O)c(C(=O)O)c2)C(c2ccccc2)O1 (stereo unspecified) | 1.4 | -3.8 | -0.5 | 0.0 | 13.5 | 2.6 | .
Cc1cn2c(-c3cccnc3)nnc2s1 | -11.1 | -0.4 | 3.8 | -21.1 | 0.3 | 0.8 | .
CCN1C=C(Cc2ccc(F)cc2)C2=C(C1)C(c1ccc(F)cc1)C(C#N)=C(N)O2 (stereo unspecified) | -13.2 | -0.7 | 41.1* | -14.3 | 8.0 | 9.5 | 4.8
CCOC1=CC2=C(C(=O)C(Cl)=CC2=O)[C@@H]2CN(S(=O)(=O)c3ccc(C)cc3)[C@@H](c3ccccc3)[C@H]12 | -3.4 | . | . | . | . | . | .
COc1ccc(CCN2CCCn3c2nc2c3c(=O)[nH]c(=O)n2C)cc1OC | 0.7 | -2.7 | . | . | . | . | .
Cc1ccc(C2=CC(c3ccc(C)cc3)n3ncnc3N2)cc1 (stereo unspecified) | 9.4 | -1.5 | 27.2 | . | 19.6 | 18.8 | .
O=C(CC1N=C2c3ccccc3N=C(SCc3ccc(Cl)cc3)N2C1=O)NCc1ccco1 (stereo unspecified) | -5.2 | . | 39.5* | -15.5 | 29.6 | 23.6 | 16.0
CCOc1ccc(S(=O)(=O)Nc2nc3ccc(OC)cc3s2)cc1 | -19.2 | -0.4 | 39.3* | 9.2 | 0.1 | 3.0 | -1.9
O=C(O)c1ccccc1C(=O)Nc1ccc(-c2csc(-c3ccccc3)n2)cc1 | -0.6 | -3.3 | 94.3* | 3.3 | -4.2 | -1.2 | -1.1
O=C(/C=C/c1cccc(F)c1)Nc1ccc(S(=O)(=O)N2CCOCC2)cc1 | -4.5 | . | 2.9 | . | . | . | .
O=C1CS/C(=C\[N+](=O)[O-])N1c1ccccc1 | -33.5 | -44.8* | 35.3* | -20.8 | -10.1 | 0.9 | 56.0*
Cn1cc(/C=N\O)nc2c(=O)n(-c3ccccc3)c(=O)nc1-2 | -1.6 | -14.2 | 35.2* | -15.5 | 33.8 | 36.4* | 8.2
Cc1ccc2nc3n(c(=O)c2c1)-c1ccc(Cl)cc1C(=O)NC3Cc1ccccc1 (stereo unspecified) | . | . | 32.8* | . | 2.8 | 3.6 | 0.6
C[C@@H]1CC(=O)[C@H]2CC(CO)=CCC[C@@H]2[C@@]1(C)CC/C(=C/CO)CO | -11.4 | . | 80.0* | . | -0.2 | 4.2 | 3.0
O=C(NCc1ccccc1CN1CCCC1)c1cccc(S(=O)(=O)N2CCOCC2)c1 | -2.3 | . | 0.0 | . | 7.3 | 5.9 | .
N#CC1=C(N)Oc2c(oc(CO)cc2=O)C1c1ccccc1[N+](=O)[O-] (stereo unspecified) | 12.8 | -10.4 | 37.1* | 23.1 | 36.9 | 37.6* | 26.4
COC(=O)N1C(=O)[C@](Cc2ccccc2)(c2ccccc2)N1C(=O)OC | 2.4 | 2.8 | -3.0 | . | 1.0 | -1.4 | .
